Test results: PubChem BioAssay (Tox21)
Some compounds were tested as several samples or in several runs, with calls that do not always agree. The source made the active and inactive calls. A call without a number means that no potency is given here. Unless noted, calls follow the shape of the dose curve; as a rule, active = well fitted curve in the direction sought with a large enough effect in the repeat runs; inconclusive = weak or mixed curves; inactive = no such curve, though single readings can be large; an effect the other way counts as inactive or inconclusive.

How the values were obtained:
[1] = qHTS assay to identify small molecule antagonists of the thyroid receptor (TR) signaling pathway - cell viability counter screen (AID 743064); also: nearly all actives have a fitted effect of over 50% in size; also: potency is read from the fitted curve at half-maximal effect
How it was run: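 CellTiter-Fluor readout, 30 min at 37 °C/5% CO2, following 23.5 h incubation of GH3.TRE-Luc cells with test compound and 1 nM T3 (final).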

[2] = qHTS assay to identify small molecule antagonists of the thyroid receptor (TR) signaling pathway (AID 743065); also: nearly all actives have a fitted effect of over 55% in size; also: potency is read from the fitted curve at half-maximal effect
How it was run: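 GH3.TRE-Luc rat pituitary cells carrying two TR response elements driving luciferase were plated for 4 h, given compound plus 1 nM T3 (final), and incubated 23.5 h at 37 C. ONE-Glo luminescence measured reporter inhibition; CellTiter-Fluor fluorescence tracked cytotoxicity.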

[3] = system: thyroid hormone receptor (rat, GH3 cells); assay: qHTS assay to identify small molecule agonists of the thyroid receptor (TR) signaling pathway (AID 743066; calls by dose curve; also: potency is read from the fitted curve at half-maximal effect)
[4] = biological target: Estrogen receptor (Homo sapiens) (UniProt P03372); assay: qHTS assay to identify small molecule antagonists of the estrogen receptor alpha (ER-alpha) signaling pathway (AID 743069; active = well fitted curve in the direction sought with a large enough effect in the signal ratio in the repeat runs, not every such curve was filed as active; inconclusive = weak or mixed curves, or effect the other way; inactive = no such curve, though single readings can be large or run the other way; the % refers to the signal ratio)
Estrogen receptor (Homo sapiens), sequence (P03372 whole entry, looked up): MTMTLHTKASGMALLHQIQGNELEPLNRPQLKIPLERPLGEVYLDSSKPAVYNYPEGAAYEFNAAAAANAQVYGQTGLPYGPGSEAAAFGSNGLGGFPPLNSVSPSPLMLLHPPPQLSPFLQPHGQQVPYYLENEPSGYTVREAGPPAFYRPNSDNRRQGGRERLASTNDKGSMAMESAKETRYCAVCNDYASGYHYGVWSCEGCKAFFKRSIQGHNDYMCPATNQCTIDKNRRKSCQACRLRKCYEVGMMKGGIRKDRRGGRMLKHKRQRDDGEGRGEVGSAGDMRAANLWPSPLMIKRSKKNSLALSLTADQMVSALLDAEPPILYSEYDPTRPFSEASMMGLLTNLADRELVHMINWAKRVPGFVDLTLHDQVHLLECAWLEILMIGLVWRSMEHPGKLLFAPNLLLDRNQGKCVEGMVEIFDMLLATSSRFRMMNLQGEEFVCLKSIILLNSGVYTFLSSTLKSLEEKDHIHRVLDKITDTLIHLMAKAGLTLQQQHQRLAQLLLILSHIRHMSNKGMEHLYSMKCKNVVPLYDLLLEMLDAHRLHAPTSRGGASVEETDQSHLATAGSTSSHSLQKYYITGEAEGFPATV
How it was run: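 Estradiol-stimulated ER-alpha-UAS-bla HEK293 cells, 18 hr compound exposure at 37C. LiveBLAzer B/G substrate, 2 hr RT, fluorescence read.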

[5] = qHTS assay to identify small molecule antagonists of the estrogen receptor alpha (ER-alpha) signaling pathway - cell viability counter screen (AID 743074; calls by dose curve;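 also: HEK293 cells carrying ER-alpha-UAS-bla reporter stimulated with 17beta-estradiol; nearly all actives have a fitted effect of over 45% in size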)
[6] = biological target: Estrogen receptor (Homo sapiens) (UniProt P03372); assay: qHTS assay to identify small molecule agonists of the estrogen receptor alpha (ER-alpha) signaling pathway (AID 743075; calls by dose curve;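 also: HEK293 GripTite cells with ER-alpha and UAS-driven beta-lactamase reporter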; also: potency is read from the fitted curve at half-maximal effect)
[7] = qHTS assay to identify small molecule antagonists of the estrogen receptor alpha (ER-alpha) signaling pathway using the BG1 cell line (AID 743080; calls by dose curve;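 also: BG1 cells stimulated with 17beta-estradiol alongside compound; series mostly up to about 70 µM; nearly all actives have a fitted effect of over 25% in size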)
How it was run: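 After 5 days in phenol-red-free 10% charcoal-stripped FBS medium, BG1-Luc-4E2 cells were seeded, left 24 h at 37 C, co-treated with compounds and 17beta-estradiol for 21.5 h, then assayed for viability and luciferase.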

[8] = qHTS assay to identify small molecule antagonists of the estrogen receptor alpha (ER-alpha) signaling pathway using the BG1 cell line - cell viability counter screen (AID 743081);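 also: compound given together with 17beta-estradiol as the ER stimulus; series mostly up to about 70 µM; nearly all actives have a fitted effect of over 45% in size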
Aromatase (Homo sapiens) = Aromatase (Homo sapiens) (UniProt P11511); assay: qHTS assay to identify aromatase inhibitors (AID 743083); also: series mostly up to about 70 µM; nearly all actives have a fitted effect of over 55% in size
Aromatase (Homo sapiens), sequence (P11511 whole entry, looked up): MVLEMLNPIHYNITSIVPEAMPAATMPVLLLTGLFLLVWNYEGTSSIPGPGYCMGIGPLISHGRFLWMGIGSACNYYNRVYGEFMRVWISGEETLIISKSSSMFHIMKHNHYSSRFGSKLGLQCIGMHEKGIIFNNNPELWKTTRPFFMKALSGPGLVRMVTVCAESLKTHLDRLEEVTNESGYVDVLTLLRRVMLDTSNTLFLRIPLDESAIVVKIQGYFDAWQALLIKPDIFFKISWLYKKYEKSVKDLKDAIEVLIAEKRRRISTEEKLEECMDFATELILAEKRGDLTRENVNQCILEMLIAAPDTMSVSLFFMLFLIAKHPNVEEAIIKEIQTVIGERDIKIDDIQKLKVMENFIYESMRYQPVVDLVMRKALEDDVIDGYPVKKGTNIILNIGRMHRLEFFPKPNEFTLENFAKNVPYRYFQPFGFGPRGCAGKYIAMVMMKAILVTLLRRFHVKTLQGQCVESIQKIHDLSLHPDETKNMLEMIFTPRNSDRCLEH

[9] = biological target: Estrogen receptor (Homo sapiens) (UniProt P03372); assay: qHTS assay to identify small molecule agonists of the estrogen receptor alpha (ER-alpha) signaling pathway using the BG1 cell line (AID 743079); also: nearly all actives have a fitted effect of over 20% in size; also: potency is read from the fitted curve at half-maximal effect

Row | Compound | Potency [1] | Potency [2] | Potency [3] | Potency [4] | outcome [5] | Potency [6] | Potency [7] | Potency [8] | Potency (Aromatase (Homo sapiens)) | Potency [9]
1 | CCOC(=O)C1=C(C)NC(C)=C(C(=O)OC)C1c1cccc([N+](=O)[O-])c1 (stereo not drawn) | inactive | inactive | inactive | inactive | inactive | inactive | inactive | inactive | inactive | –
2 | CC(C)(C)C1CCCCC1O (stereo not drawn) | inactive | inactive | inactive | inactive | inactive | inactive | – | inactive | inactive | inactive
3 | COc1ccc(OC)c(OC)c1 | inactive | inactive | inactive | inactive | inactive | inactive | inactive | inactive | inactive | –
4 | C1CCC2OC2C1 (stereo not drawn) | inactive | inactive | inactive | inactive | inactive | inactive | inactive | inactive | inactive | –
5 | CCN(CC)CCc1nc(-c2ccccc2)no1 | inactive | inactive | inactive | inactive | inactive | inactive | – | inactive | inactive | inactive
6 | O=C(c1ccc(O)cc1)c1ccc(O)cc1 | inactive | inactive | inactive | – | inactive | 17.4 µM [inconclusive] (active) | inactive | inactive | inactive | 2.73 µM (active)
7 | C1=Cc2ccccc2C1 | inactive | inactive | inactive | inactive | inactive | inactive | inactive | inactive | inactive | –
8 | NC1CCN(c2nc3c(cc2F)c(=O)c(C(=O)O)cn3-c2ccc(F)cc2F)C1 (stereo not drawn) | inactive | 23.7 µM (active) | inactive | – | inactive | inactive | – | – | inactive | inactive
9 | Cc1cccc(C(C)(C)C)c1O | inactive | inactive | inactive | – | inactive | inactive | inactive | inactive | inactive | inactive
10 | CCCCCCCCC(CO)CCCCCC (stereo not drawn) | inactive | inactive | inactive | inactive | inactive | inactive | – | inactive | inactive | inactive
11 | CC1=CC(=O)/C(=C(/C)O)C(=O)O1 | inactive | inactive | inactive | inactive | inactive | inactive | inactive | inactive | inactive | –
12 | CC(CN)CCCN (stereo not drawn) | inactive | inactive | inactive | inactive | inactive | inactive | inactive | inactive | inactive | –
13 | C=Cc1c(C)c2cc3[nH]c(cc4nc(cc5nc(cc1[nH]2)C(C)=C5CCC(=O)O)C(CCC(=O)O)=C4C)c(C)c3C=C | inactive | inactive | inactive | – | inactive | 4.25 µM [inconclusive] (active) | – | inactive | inactive | 1.06 µM (active)
14 | COC(=O)C(C)=O | inactive | inactive | inactive | inactive | inactive | inactive | – | inactive | inactive | inactive
15 | CC(=O)O[C@@H]1C(=O)O[C@@H]2[C@H]1OC(=O)[C@@H]2OC(C)=O | inactive | inactive | inactive | inactive | inactive | inactive | inactive | inactive | inactive | –
16 | O=C(Nc1ccccc1)OCC(CN1CCCCC1)OC(=O)Nc1ccccc1 (stereo not drawn) | 10.1 µM (active) | 10.1 µM (active) | inactive | inactive | inactive | inactive | – | inactive | inactive | inactive
17 | c1ccc(CNCc2ccccc2)cc1 | inactive | inactive | inactive | inactive | inactive | inactive | – | inactive | inactive | inactive
18 | CCOc1cc(OCC)c(C(=O)CCC(=O)O)cc1OCC | inactive | inactive | inactive | – | inactive | inactive | inactive | inactive | inactive | inactive
19 | CC/C(=C\C(=N/O)C(N)=O)C(C)[N+](=O)[O-] (stereo not drawn) | inactive | inactive | inactive | – | inactive | inactive | – | inactive | inactive | inactive
20 | OC(CCN1CCCCC1)(c1ccccc1)C1CCCCC1 (stereo not drawn) | inactive | inactive | inactive | inactive | inactive | inactive | – | inactive | inactive | inactive
21 | CC(=O)CC(=O)c1ccccc1 | inactive | inactive | inactive | inactive | inactive | inactive | – | inactive | inactive | 34.6 µM (active)
22 | C=C(C)C(=O)OCCOc1ccccc1 | inactive | inactive | inactive | – | inactive | inactive | inactive | inactive | – | 43.3 µM (active)
23 | Cc1ccc(C(=O)C(C)CN2CCCCC2)cc1 (stereo not drawn) | inactive | inactive | inactive | inactive | inactive | inactive | – | inactive | inactive | 26.6 µM (active) and inactive
24 | CCOC(=O)C1=NN(c2ccccc2)C(=O)C1 | inactive | inactive | inactive | – | inactive | inactive | – | inactive | inactive | inactive
25 | O=C(Cl)c1ccc([N+](=O)[O-])cc1 | inactive | inactive | inactive | inactive | inactive | inactive | – | inactive | inactive | inactive
26 | Cc1nc2ccccc2n1Cc1ccc(Cl)cc1 | inactive | 6.68 µM (active) | inactive | inactive | – | inactive | – | – | inactive | –

Row | Compound | Potency [1] | Potency [2] | Potency [3] | Potency [4] | outcome [5] | Potency [6] | Potency [7] | Potency [8] | Potency (Aromatase (Homo sapiens)) | Potency [9]
27 | CCCCCCCCN(C)C | inactive | inactive | inactive | inactive | inactive | inactive | – | inactive | inactive | inactive
28 | NCCCN(CCO)CCO | inactive | inactive | inactive | inactive | inactive | inactive | – | inactive | inactive | inactive
29 | Cc1cc(NC(=O)C(=O)O)cc(C)c1Oc1ccc(O)c2c1CCC2 | inactive | inactive | 0.0017 µM (active) | inactive | – | inactive | inactive | inactive | inactive | 38.6 µM (active)
30 | SC1CCCC1 | inactive | inactive | inactive | inactive | inactive | inactive | inactive | inactive | inactive | –
31 | CC(=O)/C=C/C1C(C)=CCCC1(C)C (stereo not drawn) | inactive | inactive | inactive | inactive | inactive | inactive | inactive | inactive | inactive | –
32 | Nc1ccc(C(=O)Nc2ccccc2N)cc1 | 18.8 µM (active) | 29.8 µM (active) | inactive | – | inactive | inactive | – | inactive | inactive | 33.5 µM (active)
33 | CC[C@H](C)[C@@H](C(=O)O)n1sc2ccccc2c1=O | inactive | inactive | inactive | inactive | inactive | inactive | – | inactive | inactive | inactive
34 | Nc1cnn([C@@H]2O[C@H](CO)[C@@H](O)[C@H]2O)c(=O)n1 | inactive | inactive | inactive | – | inactive | inactive | – | inactive | inactive | inactive
35 | CC(=O)SCc1ccco1 | inactive | inactive | inactive | inactive | inactive | inactive | – | inactive | inactive | inactive
36 | O=c1c2ccccc2nnn1CCl | inactive | inactive | inactive | inactive | inactive | inactive | – | inactive | inactive | inactive
37 | CCCCOCCOCCOCCOCCO | inactive | inactive | inactive | inactive | inactive | inactive | inactive | inactive | inactive | –
38 | NC(N)=N/N=C/c1c(Cl)cccc1Cl | 23.7 µM (active) | 23.7 µM (active) | inactive | – | inactive | inactive | inactive | – | inactive | inactive
39 | CN1CCC[C@@H]1c1cccnc1 | inactive | inactive | inactive | – | inactive | – | – | inactive | inactive | –
40 | Nc1nc(CC(=O)O)cs1 | inactive | inactive | inactive | – | inactive | – | – | inactive | inactive | –
41 | CCCCCCCCCCCCC(=O)O | inactive | inactive | inactive | – | inactive | inactive | inactive | inactive | inactive | –
42 | CNS(=O)(=O)Cc1ccc2[nH]cc(CCN(C)C)c2c1 | inactive | inactive | inactive | – | inactive | – | – | inactive | inactive | –
43 | O=CNc1ccccc1 | inactive | inactive | inactive | – | inactive | – | – | inactive | inactive | –
44 | Oc1ccc(C(O)CNCCCCCCNCC(O)c2ccc(O)c(O)c2)cc1O (stereo not drawn) | 15 µM (active) | 29.8 µM (active) | inactive | – | inactive | – | inactive | – | inactive | –
45 | CN(C(=O)CCCOc1ccc2[nH]c(=O)ccc2c1)C1CCCCC1 | inactive | inactive | inactive | – | inactive | – | – | inactive | inactive | –
46 | O=C(NS(=O)(=O)/C=C/c1cccs1)c1ccc(F)cc1Br | inactive | inactive | inactive | – | inactive | – | – | inactive | inactive | 68.6 µM (active)
47 | Cn1c(NCCN(CCO)CCCc2ccc([N+](=O)[O-])cc2)cc(=O)n(C)c1=O | inactive | inactive | inactive | – | inactive | – | – | inactive | inactive | –
48 | CN(c1nccc(=O)[nH]1)C1CCN(c2nc3ccccc3n2Cc2ccc(F)cc2)CC1 | inactive | inactive | inactive | – | inactive | inactive | inactive | inactive | inactive | –
49 | O=C(c1ccccc1)c1ccc2n1CCC2C(=O)O (stereo not drawn) | inactive | inactive | inactive | – | inactive | – | – | inactive | inactive | –
50 | CCN(CCO)CCCC(C)Nc1ccnc2cc(Cl)ccc12 (stereo not drawn) | inactive | inactive | inactive | – | inactive | – | – | inactive | inactive | –
51 | C=CC(=O)OCCOC(=O)CCC(=O)O | inactive | inactive | inactive | – | inactive | – | – | inactive | – | –
52 | CC(C)CCCCCCOC(=O)c1ccc(C(=O)OCCCCCCC(C)C)c(C(=O)OCCCCCCC(C)C)c1 | inactive | inactive | inactive | – | inactive | – | – | inactive | inactive | –
